Most compounds without a hit are left out; they make up all but 17% or so of the library.
ATXN2 expr inh: Primary qHTS for Inhibitors of ATXN expression. HEK-293 ATXN2-luciferase reporter, luminescence, 24 h. Potency, µM (top dose mostly 57 µM), usual class: inhibitors. actives 0.72% (n = 360,000). AID 1745845, 2022; note: nearly all actives have a fitted effect of over 55% in size
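ATXN2-luciferase reporter cells (luciferase flanked by upstream and downstream ATXN2 gene portions) were treated 24 h at 37 °C with compounds at up to 57 uM. SteadyGlo luminescence gave expression; GF-AFC fluorescence gave viability.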
DT40 TDP1 CPT: qHTS for Inhibitors of human tyrosyl-DNA phosphodiesterase 1 (TDP1): qHTS in cells in presence of CPT | chicken DT40 Tdp1-/-;hTDP1 cells + 20 nM CPT, ATP luminescence, 48 h | Potency, µM (highest dose often 46.2 µM), most hits filed as inhibitors | actives 12% (n = 420,000) | AID 686979, 2013; note: nearly all actives have a fitted effect of over 55% in size
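Chicken DT40 Tdp1-/- cells complemented with human TDP1, 400 cells/well, exposed to compounds plus 20 nM camptothecin for at least 48 h at 37 C; viability read as ATP content by CellTiter-Glo luminescence.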
S2 tox: Viability Counterscreen for Primary qHTS for Inhibitors of ATXN expression; S2 cells (HEK-293 line with an ATXN2-luciferase reporter) viability, CellTiter-Fluor protease fluorescence, 24 h; Potency, µM (doses to about 56.7 µM), usual class: cytotoxic; actives 0.49% (n = 400,000); AID 651635, 2014; note: nearly all actives have a fitted effect of over 40% in size
TDP1 cell noCPT: qHTS for Inhibitors of human tyrosyl-DNA phosphodiesterase 1 (TDP1): qHTS in cells in absence of CPT | Potency, µM (titrated, usually from 46.2 µM), usual class: inhibitors | DT40 Tdp1-/- hTDP1 cells, no CPT, ATP luminescence, 48 h | actives 15% (n = 420,000); note: nearly all actives have a fitted effect of over 55% in size
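Growth of hTDP1-complemented DT40 Tdp1-knockout cells is measured by ATP luminescence after at least 48 hr compound exposure at 37 °C, with DMSO substituting for the 20 nM CPT used in the parallel screen.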
TGFb SMAD3 inh: qHTS for Inhibitors of TGF-b. HepG2 CAGA-GFP TGF-b/SMAD3 reporter, GFP fluorescence, 18 h; TGF-beta stimulated, 500 pg/mL final. Potency, µM (doses to about 46.1 µM), actives largely listed as inhibitors. actives 1.2% (n = 410,000). AID 588855, 2011; note: nearly all actives have a fitted effect of over 65% in size
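Per well, imaged GFP fluorescence of HEPG2 CAGA-GFP cells gives the signal; cells get compound, then TGF-beta (500 pg/mL final), 18 h at 37 degrees C; %Activity versus -TGF-beta and +DMSO controls.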
HepG2 tox: qHTS for Inhibitors of TGF-b: Cytotox Counterscreen; HepG2 CAGA-GFP viability, ATP luminescence, 18 h; Potency, µM (titrated, usually from 46.1 µM), hits mostly cytotoxic; actives 0.76% (n = 410,000)
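HepG2 CAGA-GFP cells (1000/well, DMEM with 1% FBS) received compound, then TGF-beta at 500 pg/mL final, and were incubated 18 hours at 37 degrees C. Viability was read by CellTiter-Glo luminescence. Media-only wells were set as complete cell-killing and DMSO as no toxicity.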
Large screens that a line does not name were inactive. Calls come from the whole dose curve; as a rule, active = well fitted curve in the direction sought with a large enough effect; inconclusive = small, poorly fitted or top-dose-only effect, or another doubt; inactive = no such curve, though single readings can be large; an effect the other way counts as inactive or inconclusive.

CCCCNC(=S)N/N=C/C1=CCC2CC1C2(C)C (stereo not given)	DT40 TDP1 CPT inconclusive, TDP1 cell noCPT 18µM, TGFb SMAD3 inh 11µM
CCN(CCO)Cc1csc2ccc(Cl)cc12	S2 tox inconclusive
CC(=O)c1cccc(NC(=O)Cn2c(-c3cncs3)nc3ccccc32)c1	S2 tox inconclusive, TDP1 cell noCPT inconclusive
Cc1ccc(NC(=O)c2nc(S(C)(=O)=O)ncc2N(Cc2ccco2)Cc2ccco2)cc1	DT40 TDP1 CPT 8.2µM, TDP1 cell noCPT 11.6µM
COC(=O)c1ccc(NC(=O)C(=O)NCC(c2cccnc2)N2CCN(c3ccccc3)CC2)cc1 (stereo not given)	none (no result: ATXN2 expr inh, S2 tox)
CN(C)CCn1cnc2c(c1=N)C(c1ccccc1)c1ccc3ccccc3c1O2 (stereo not given)	ATXN2 expr inh inconclusive, DT40 TDP1 CPT 18µM, TDP1 cell noCPT inconclusive, TGFb SMAD3 inh 18µM (no result: S2 tox)
COc1ccc(N(C)C(=O)c2nn(-c3ccc(C)cc3)c(=O)n(C)c2=O)c(OC)c1	none
CC(=O)Nc1cccc(-c2ccnc3c2CC(C)(C(=O)NCCC(F)(F)F)O3)c1 (stereo not given)	DT40 TDP1 CPT 3.66µM, TDP1 cell noCPT 4.11µM
CC(O)(c1ccc(F)c(F)c1)c1nc(/C=C/c2ccccc2)cs1 (stereo not given)	DT40 TDP1 CPT inconclusive, S2 tox inconclusive, TDP1 cell noCPT inconclusive, TGFb SMAD3 inh inconclusive
O=C(CN1CCN(C(c2ccccc2)c2ccccc2)CC1)NC(=O)NCc1ccco1	DT40 TDP1 CPT 21µM, TDP1 cell noCPT inconclusive
O=C(Nc1ccc(F)cc1)Nc1nnc([C@@H]2C[C@H](O)[C@@H](CO)O2)s1	none
C[C@H](CO)N1C[C@H](C)[C@@H](CN(C)C(=O)CC2CC2)Oc2cc(Br)ccc2S1(=O)=O	DT40 TDP1 CPT inconclusive, TDP1 cell noCPT 21µM
COc1ccc(CN2CCN(C(=O)c3ccc(S(=O)(=O)N4CCCCCC4)cc3)CC2)cc1F	DT40 TDP1 CPT 21µM, TDP1 cell noCPT 21µM, TGFb SMAD3 inh inconclusive
O=C(NCc1cccnc1)C1CCN(C(=O)c2ccc(Cl)cc2Cl)CC1	none
CCN(CC)S(=O)(=O)c1cc(NC(=O)CN2C(=O)NC3(CCCc4ccccc43)C2=O)ccc1C (stereo not given)	DT40 TDP1 CPT 23µM, TDP1 cell noCPT inconclusive (no result: ATXN2 expr inh)
CN(Cc1ccccc1)C(=O)COC(=O)CCC(=O)c1ccc(F)cc1	none
COc1ccc(NC(=O)N(C)C[C@H]2OCCCC[C@@H](C)Oc3ccc(NC(=O)c4ccccc4)cc3C(=O)N([C@H](C)CO)C[C@@H]2C)cc1	DT40 TDP1 CPT inconclusive, TDP1 cell noCPT 21µM
O=[N+]([O-])c1cc(CN2CCCCCC2)ccc1O	none
CN(CC(O)COc1c(F)cc(Br)cc1F)C1CCCCC1 (stereo not given)	ATXN2 expr inh inconclusive, TDP1 cell noCPT inconclusive
COCCCn1cnc2c(c1=O)c1nc3ccccc3nc1n2CCc1ccccc1	DT40 TDP1 CPT inconclusive, TDP1 cell noCPT 18.4µM
COc1ccc(NC(=O)COC(=O)CCCc2c[nH]c3ccccc23)cc1OC	none
Cc1cccc2sc(NS(C)(=O)=O)nc12	none
CNS(=O)(=O)c1cc(Nc2ncnc3sccc23)ccc1C	DT40 TDP1 CPT 15µM, TDP1 cell noCPT inconclusive
COc1ccc(CCNC(=O)CSc2nc3scc(-c4ccccc4)c3c(=O)[nH]2)cc1	DT40 TDP1 CPT inconclusive, TDP1 cell noCPT inconclusive, TGFb SMAD3 inh 13µM
O=C(NCc1ccccn1)c1cccc(NS(=O)(=O)c2cccc(F)c2)c1	DT40 TDP1 CPT 1.64µM, TDP1 cell noCPT 1.46µM

Compound activity (PubChem BioAssay)
